A549 viability: kills or reduces viability of A549 cells in Nrf2 counter-screen; Potency, µM (titrated, usually from 46 µM), usual class: inhibitors; AID 504648; actives 0.16% (n = 390,000); A549 ARE-Fluc cells, CellTiter-Fluor viability, 18-24 h
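A549 ARE_Fluc cells in 5% FBS OPTI-MEM were exposed to compounds in concentration-response for 18-24 h at 37 deg C. Viability was read by CellTiter-Fluor fluorescence (Ex 405/Em 525) after 30 min, before the luciferase read.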
Nrf2 block: Nrf2 pathway inhibition; A549 ARE-Fluc reporter, luciferase luminescence, 18-24 h; actives 2.1% (n = 360,000); Potency, µM (highest dose often 46 µM), hits mostly inhibitors; note: nearly all actives have a fitted effect of over 60% in size
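A549 ARE_Fluc cells, 5000/well, 5% FBS OPTI-MEM; compounds in dose-response, 18-24 h at 37 °C/5% CO2; CellTiter-Fluor viability read (Ex 405/Em 525), then BugLite luciferase luminescence = Nrf2 activity.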
Epigenetic reg: derepresses silenced GFP reporter in murine cells. murine LDR cells, GFP reporter derepression, 30 h. Potency, µM (titrated, usually from 53.9 µM), most hits filed as activators. actives 0.2% (n = 280,000). AID 1865; note: nearly all actives have a fitted effect of over 60% in size
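Readout is the number of GFP-expressing murine LDR cells, counted by cytometry following washing. Cells were treated with compound for 30 h at 37 C; the stably integrated CMV-GFP locus is normally silent.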
Nrf2 ARE act: activates Nrf2 signaling; AREc32 ARE-luciferase reporter (MCF7-derived line), luminescence, 24 h; Potency, µM (series often up to 46.1 µM), hits mostly activators; actives 0.31% (n = 410,000); note: nearly all actives have a fitted effect of over 65% in size
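AREc32 cells carrying an ARE-driven firefly luciferase reporter were seeded at 1000 cells/well in OPTI-MEM with 5% FBS, then exposed to compound for 24 hr at 37 deg C. Luminescence was read with Steady-Glo after 30 min at RT.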
PINK1 expr mod: changes PINK1 expression; actives 0.2% (n = 410,000); AID 624263; Potency, µM (highest dose often 76.6 µM), most hits filed as activators; PINK1 immunofluorescence, high-content cytometry, 24 h; active = well fitted activation curve with a large enough effect; inconclusive = small, poorly fitted or top-dose-only effect; cell line not stated here; note: nearly all actives have a fitted effect of over 65% in size
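Measures PINK1 amount and localization on or inside mitochondria by immunofluorescence. Stable cells get compounds at 5 concentrations for 24 hours before fixation and staining; CCCP controls included.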
Large screens that a line does not name were inactive. A selection: hits, their analogues and other compounds. The true share with any hit is near 2.4%. Unless noted, calls come from the whole dose curve; as a rule, active = well fitted curve in the direction sought with a large enough effect; inconclusive = small, poorly fitted or top-dose-only effect, or another doubt; inactive = no such curve, though single readings can be large; an effect the other way counts as inactive or inconclusive.

Cc1[nH]n(-c2ccccc2)c(=O)c1C=Nc1ccc2[nH]c(=O)[nH]c2c1	Epigenetic reg inconclusive, PINK1 expr mod 35µM
COc1ccccc1N(C(=O)CCl)c1cn(C(C)=O)c2ccccc12	Nrf2 block 23.1µM, Nrf2 ARE act inconclusive
CC(C)N(C(=S)Nc1cccc(C(F)(F)F)c1)C(C)c1ccccn1 (stereo unspecified)	PINK1 expr mod 32µM
COc1ccc(N(CC(=O)N2CCc3ccccc3C2)S(=O)(=O)c2ccc(C)cc2)cc1Cl	none
CCN(CC)c1ccc(C(=O)NNC(=O)CCNC(=O)c2ccccc2)cc1	none (no result: Epigenetic reg)
COc1ccc(NC(=O)C(NC(=O)C2CCC(C)CC2)C(C)C)cc1 (stereo unspecified)	none
CCc1ccc(NC(=O)C(CC)n2c(=O)c(C(F)(F)F)nc3ccccc32)cc1 (stereo unspecified)	PINK1 expr mod inconclusive
Cc1cc(C)nc(NS(=O)(=O)c2ccc(NC(=O)c3cc4c(=O)n5cccc(C)c5nc4n3C)cc2)n1	Nrf2 block 23.1µM (no result: Epigenetic reg)
CSc1ccc(NC(=O)N2CCC(C(=O)c3ccc(F)cc3)CC2)cc1	Nrf2 block 16µM (no result: Epigenetic reg)
Cc1cccc(CNC(=O)c2c3n(c(C)cc2=O)-c2ccccc2SC(c2ccsc2)C3)n1 (stereo unspecified)	none (no result: A549 viability, Nrf2 block, Epigenetic reg, Nrf2 ARE act)
Cn1c(=O)c(NC2CCCCC2)c2c3c(cccc31)C(=O)c1ccccc1-2	Epigenetic reg 0.13µM
O=C(NCCc1cn2ccccc2n1)c1cc(COc2ccc3ncccc3c2)on1	A549 viability inconclusive, Nrf2 block 16µM
COc1cc(CN2CCOc3ccc(CN4CCC(O)(c5cccnc5)CC4)cc3C2)ccc1F	none (no result: A549 viability, Nrf2 block, Epigenetic reg, Nrf2 ARE act)
Cc1ccc(C(=O)CSc2ncnc3ccccc23)o1	Nrf2 block inconclusive, Nrf2 ARE act 12.6µM
CN(CC(O)CON=C1c2ccccc2-c2ccccc21)S(=O)(=O)c1ccc(Br)cc1 (stereo unspecified)	A549 viability inconclusive, Nrf2 block 21µM, PINK1 expr mod inconclusive
CCn1c(-c2ccccc2F)nc2cc(NC(C)=O)cc(C(=O)N3CCCC3c3nccs3)c21 (stereo unspecified)	none (no result: A549 viability, Nrf2 block, Epigenetic reg, Nrf2 ARE act)
Cc1ccc(CN=Cc2[nH]c3ccc(Br)c(Cl)c3c2O)cc1	Nrf2 ARE act inconclusive, PINK1 expr mod 11.2µM
CCOc1ccccc1NC(=O)CN(CCc1ccccc1)S(=O)(=O)c1ccc(C)cc1	none
COCCN(Cc1cc2cc3c(cc2nc1Cl)OCO3)C(=O)Nc1ccc(OC)cc1	Nrf2 block 7.3µM
CCN1CCc2c(sc(NC(=O)c3ccc(S(=O)(=O)N(CC)c4ccccc4)cc3)c2C(N)=O)C1	A549 viability 23.1µM, Nrf2 block 16.4µM (no result: Epigenetic reg)
Clc1nc2sccn2c1/C=N/n1cnc2ccccc21	Nrf2 block inconclusive, Nrf2 ARE act 3.2µM
CC(=O)Nc1ccccc1-c1nc(CNC(=O)c2ccc(C)cc2)c(C)o1	none (no result: A549 viability, Nrf2 block, Epigenetic reg, Nrf2 ARE act)
O=c1c2ccccc2sn1-c1ccc(S(=O)(=O)N2CCOCC2)cc1	Nrf2 block inconclusive (no result: Epigenetic reg, Nrf2 ARE act)
O=C(Cc1ccccc1)NC1CC(=O)N(c2ccccc2)C1 (stereo unspecified)	none (no result: Nrf2 block)
COc1ccc(C(=O)C(C)Oc2cccc(NC(=O)c3cccc([N+](=O)[O-])c3)c2)cc1 (stereo unspecified)	Nrf2 block 26µM
COc1ccc(C2CC(=O)c3cc(-c4nc(-c5cccc([N+](=O)[O-])c5)cs4)c(=O)n(-c4ccccc4N)c3C2)cc1 (stereo unspecified)	Nrf2 block inconclusive, Epigenetic reg inconclusive
O=C(NCC1CCCO1)c1cc(-c2ccco2)nc2ccccc12 (stereo unspecified)	Nrf2 ARE act 11.2µM
Cc1nc2ccccc2n1CCOc1ccc(F)cc1	Nrf2 block 20.6µM (no result: Epigenetic reg)
COc1ccc(/C=C/C(=O)NCC2Cc3cc(Cl)cc(-c4ncccn4)c3O2)cc1 (stereo unspecified)	none (no result: A549 viability, Nrf2 block, Epigenetic reg, Nrf2 ARE act)
OCCN1CCN(Cc2ccc3c(c2)CN(Cc2ccc4ccccc4c2)CCO3)CC1	none (no result: A549 viability, Nrf2 block, Epigenetic reg, Nrf2 ARE act)
CN(c1cccc(NC(=O)c2ccc(Cl)c(S(=O)(=O)Nc3ccccc3)c2)c1)S(C)(=O)=O	Nrf2 block 20.6µM
O=c1[nH]c(CN2CCN(c3ccccn3)CC2)nc2c(Br)cc(Br)cc12	A549 viability inconclusive, Nrf2 block 23.1µM
Cc1ccc(NC(=O)CSc2ccccc2)cc1S(=O)(=O)N1CCOCC1	none (no result: Epigenetic reg)
CCN(C[C@H]1N[C@@](C)(C(=O)OC)[C@H]2C(=O)N(Cc3ccccc3)C(=O)[C@@H]12)C(=O)C1CCCCC1	Nrf2 block inconclusive (no result: Epigenetic reg)
Cc1cc(/C=C2\SC(=S)N(Cc3ccco3)C2=O)c(C)n1-c1cccnc1	Epigenetic reg 22µM, PINK1 expr mod inconclusive
COc1ccc(Cl)cc1C(=O)O/N=C(\N)c1ccncc1	Nrf2 block inconclusive, Nrf2 ARE act 4µM
Cc1ccc(NC(=O)Cn2c(=O)cnc3ccccc32)cc1S(=O)(=O)N1CCCCC1	Nrf2 block 13µM (no result: Epigenetic reg)
CCC(=O)C1=C(c2ccc(OC)c(OC)c2)N(C(=O)CC)n2c(CC)nnc2S1	Nrf2 block 23µM
C=CCn1cccc(C(=O)Nc2ccc(OCC)cc2)c1=O	Nrf2 block 12µM
CC(=O)[C@H]1CC[C@H]2[C@@H]3CCC4=CC(=O)CC[C@]4(C)[C@H]3CC[C@]12C	none
COc1ccc(C(=O)[C@]2(C)C=C(c3ccc(OC)cc3)[C@H](C)C2)cc1	none (no result: A549 viability, Nrf2 block, Nrf2 ARE act, PINK1 expr mod)
O=C(C1CCN(S(=O)(=O)c2ccc3c(c2)OCCO3)CC1)N1CCc2ccccc21	Nrf2 block 14.6µM
COc1ccccc1NC(=O)C(OC(=O)CNC(=O)c1ccccc1)c1ccccc1 (stereo unspecified)	none (no result: Epigenetic reg, Nrf2 ARE act, PINK1 expr mod)
O=c1c2ccccc2nc(COc2ccccc2)n1/N=C/c1cn[nH]c1-c1ccccc1	Nrf2 block inconclusive
CCCCC(=O)OCC(=O)C1(O)Cc2c(O)c3c(c(O)c2C(OC2CC(NC(=O)C(F)(F)F)C(O)C(C)O2)C1)C(=O)c1c(OC)cccc1C3=O (stereo unspecified)	A549 viability inconclusive, Nrf2 block 9.2µM (no result: Epigenetic reg)
Brc1ccccc1OCCCCn1cnc2ccccc21	Nrf2 block 7.3µM
CCOCCCNc1ncnc2c1[nH]c1ccccc12	Nrf2 block 23.1µM
CN1CCN(c2ccc(NC(=O)c3ccc([N+](=O)[O-])o3)cc2Cl)CC1	Nrf2 block inconclusive, Nrf2 ARE act inconclusive (no result: Epigenetic reg)
Cc1ccccc1OCC(=O)Nc1ccc(OCc2cc(=O)n3ccsc3n2)cc1	PINK1 expr mod inconclusive
Cc1cc(C)nc(NC(=NCCc2c[nH]c3ccc(Cl)cc23)NC(=O)c2ccccc2C)n1	none
O=C(CCSc1ccc(Br)cc1)c1ccc(O)cc1	Nrf2 block inconclusive, Nrf2 ARE act 16µM (no result: Epigenetic reg)
Cc1ccc(SCCC(=O)N/N=C/c2ccncc2)cc1	Nrf2 block 15µM
O=C(O)CCc1ccc(S(=O)(=O)Nc2ccc(OCc3ccccc3)cc2)cc1	none (no result: Epigenetic reg)
O=C(NNC(=S)Nc1cccc(C(F)(F)F)c1)c1ccccc1Cl	PINK1 expr mod inconclusive
O=c1c2ccccc2nc(/C=C/c2ccc([N+](=O)[O-])o2)n1CCCO	A549 viability 23.1µM, Nrf2 block 20.6µM, Epigenetic reg inconclusive
CCn1c(CNc2ccc(Cl)cc2)nnc1SCc1ccc(Cl)cc1	A549 viability inconclusive, Nrf2 block 23µM

Screening results from PubChem.
